Inconclusive results are not listed. Entries that show only a call come without a potency. More than one record can exist for a structure, and the calls need not agree. The source made the active and inactive calls. The call rests on the fitted dose curve.
Biological target: Muscarinic acetylcholine receptor M1 (Homo sapiens) (UniProt P11229)
Assay: Cholinergic receptor muscarinic 1 (CHRM1) small molecule antagonists, cell-based qHTS assay (AID 1963588); further: nearly all actives have a fitted effect of over 40% in size
Details: CHRM1-CHO antagonist mode, calcium flux fluorescence; series mostly up to 61.5 µM; activity, negative = inhibition: at the top concentration
From the text: National Center for Advancing Translational Sciences [NCATS]
Division of Preclinical Innovation [DPI]
U.S. Environmental Protection Agency [EPA]
National Institutes of Environmental Health Sciences [NIEHS]
National Toxicology Program [NTP]
U.S. Food and Drug Administration [FDA]
The CHRM1 is a muscarinic receptor. This receptor plays a crucial role in learning and memory processes and has long been identified as a promising therapeutic target for the improvement of cognitive decline in Alzheimer's disease (AD). The CHRM1-CHO cell line stably expressing human muscarinic acetylcholine receptor M1 (CHRM1) can be used for screening agonists and antagonists of interactions between CHRM1 and its ligands. The CHRM1-CHO Calcium Flux Assay is a homogeneous fluorescence-based assay for detecting the intracellular calcium level using FDSS kinetic plate reader system.
Tox21 Assay Protocol Summary:
CHRM1-CHO cells were dispensed at 1000 cells/3uL/well in 1536-well black-clear bottom plates using a Multidrop Dispenser. After the assay plates were incubated at a 37 C/5% CO2 incubator for 18 h, 3 uL of Dye Loading Buffer was transferred to the assay plate by a Flying Reagent Dispenser. The assay plates were incubated at 37 C for 1h. For antagonist mode, 23 nL of compounds dissolved in DMSO, positive controls or DMSO only was transferred to the assay plate by a pin tool. After 5 min incubation at room temperature, 1.5 uL of acetylcholine at 50nM was added to each well. The fluorescence intensity in the plates was measured using FDSS 7000EX kinetic plate reader for 3 min at 1 sec intervals. Each test compound was measured at 15 concentrations in three independent runs.
Potency means the concentration at half of the fitted maximal effect.

Chain of Muscarinic acetylcholine receptor M1 (Homo sapiens) (P11229 whole entry, looked up): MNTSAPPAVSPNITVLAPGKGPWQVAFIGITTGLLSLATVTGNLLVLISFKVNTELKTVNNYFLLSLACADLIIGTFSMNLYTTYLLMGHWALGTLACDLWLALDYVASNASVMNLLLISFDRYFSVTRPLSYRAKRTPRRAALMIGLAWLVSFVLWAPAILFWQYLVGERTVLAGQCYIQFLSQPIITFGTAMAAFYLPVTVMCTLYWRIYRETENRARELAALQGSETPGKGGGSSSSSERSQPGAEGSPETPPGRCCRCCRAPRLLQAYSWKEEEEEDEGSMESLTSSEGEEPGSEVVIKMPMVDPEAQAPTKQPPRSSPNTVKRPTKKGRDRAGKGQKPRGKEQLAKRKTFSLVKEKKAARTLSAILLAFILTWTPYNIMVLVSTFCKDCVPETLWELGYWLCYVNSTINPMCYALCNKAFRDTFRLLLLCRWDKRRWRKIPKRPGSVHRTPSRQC

| Compound | Potency | activity, negative = inhibition |
| --- | --- | --- |
| OCCOCCOCCOCCO | inactive | – |
| Cc1ccc(S(=O)(=O)NCl)cc1 | inactive | – |
| CCCCCCCC(=O)OCC(COC(=O)CCCCCCC)OC(=O)CCCCCCC | inactive | – |
| CC(=O)c1nccs1 | inactive | – |
| C=CC(=O)OCCOCCOCCOCCOC(=O)C=C | inactive | – |
| Cc1cccc(O)c1 | inactive | – |
| COc1ccc(O)cc1 | inactive | – |
| CC(=O)c1ccccn1 | inactive | – |
| O=c1cc[nH]c(=O)[nH]1 | inactive | – |
| CC(=O)Nc1ccc(CC(=O)O)cc1 | inactive | – |
| CCCC[P+](CCCC)(CCCC)CCCC | inactive | – |
| C=C(C)C(=O)Nc1ccc(Cl)c(Cl)c1 | – | 10.3% (inactive) |
| CCCCN(CCCC)CCCC | inactive | – |
| C=CC(C)(CCC=C(C)C)OC(C)=O (stereo not given) | inactive | – |
| O=[N+]([O-])c1ccccc1C(F)(F)F | – | 32.6% (inactive) |
| CC(=O)N[C@@H](CS)C(=O)O | inactive | – |
| O=[N+]([O-])c1cc(C(F)(F)F)ccc1Cl | inactive | – |
| CCCCCCCC(=O)O | inactive | – |
| OCC1CCCO1 (stereo not given) | inactive | – |
| O=C(Oc1ccccc1)c1ccccc1O | inactive | – |

| Compound | Potency | activity, negative = inhibition |
| --- | --- | --- |
| O=C1C(N(CO)C(=O)NCO)N(CO)C(=O)N1CO (stereo not given) | inactive | – |
| CNC[C@H](O)c1cccc(O)c1 | – | 6.15% [at 28.3 µM] (inactive) |
| Clc1ccc(Sc2cc(Cl)c(Cl)cc2Cl)cc1 | inactive | – |
| CCCCOC(=O)COc1ccc(Cl)cc1Cl | inactive | – |
| CCOC(=O)C(C#N)=C(c1ccccc1)c1ccccc1 | inactive | – |
| NC(N)=O | inactive | – |
| C=C[C@@]1(C)CC(=O)[C@]2(O)[C@@]3(C)[C@@H](O)CCC(C)(C)[C@@H]3[C@H](O)[C@H](OC(C)=O)[C@@]2(C)O1 | inactive | – |
| CC1CCC2CC1C2(C)C (stereo not given) | inactive | – |
| CCCCCC(=O)O | inactive | – |
| CC(=O)OCC(=O)[C@@]12N=C(C)O[C@@H]1C[C@H]1[C@@H]3CCC4=CC(=O)C=C[C@]4(C)[C@H]3[C@@H](O)C[C@@]12C | inactive | – |
| COC(=O)CCC(=O)OC | inactive | – |
| O=C(O)CC(C(=O)O)C(CC(=O)O)C(=O)O (stereo not given) | inactive | – |
| COc1ccccc1O | inactive | – |
| C=C(C)C(N)=O | 847 nM (active) and inactive | – |
| Cc1c(C(N)=O)cc([N+](=O)[O-])cc1[N+](=O)[O-] | inactive | – |
| CCCCCCCCCCCO | inactive | – |
| C=C(C)C1CC=C(C)CC1 (stereo not given) | inactive | – |
| CCCCC/C(C=O)=C\c1ccccc1 | inactive | – |
| CN1C(=O)CC[C@H]1c1cccnc1 | inactive | – |
| C[Si](O[Si](C)(C)C)O[Si](C)(C)C | inactive | – |
